The source of these data is article PMC4336329 (PLoS ONE, 2015).

Out of some 310,000 compounds screened, about 14,000 (4.5%) showed an effect of 50% or more. Effects have a minus sign here. Shown is part of a subset that was picked to be rich in strong results.
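Further: peak tail current of the secondary pulse compared with the same well before compound.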

The target in this assay is human ether-à-go-go-related gene (hERG) potassium channel (human, UniProt Q12809). In words: primary screen, population patch clamp on CHO cells stably expressing hERG; higher = less effect of the substance.
human ether-à-go-go-related gene (hERG) potassium channel, sequence (Q12809 whole entry, looked up): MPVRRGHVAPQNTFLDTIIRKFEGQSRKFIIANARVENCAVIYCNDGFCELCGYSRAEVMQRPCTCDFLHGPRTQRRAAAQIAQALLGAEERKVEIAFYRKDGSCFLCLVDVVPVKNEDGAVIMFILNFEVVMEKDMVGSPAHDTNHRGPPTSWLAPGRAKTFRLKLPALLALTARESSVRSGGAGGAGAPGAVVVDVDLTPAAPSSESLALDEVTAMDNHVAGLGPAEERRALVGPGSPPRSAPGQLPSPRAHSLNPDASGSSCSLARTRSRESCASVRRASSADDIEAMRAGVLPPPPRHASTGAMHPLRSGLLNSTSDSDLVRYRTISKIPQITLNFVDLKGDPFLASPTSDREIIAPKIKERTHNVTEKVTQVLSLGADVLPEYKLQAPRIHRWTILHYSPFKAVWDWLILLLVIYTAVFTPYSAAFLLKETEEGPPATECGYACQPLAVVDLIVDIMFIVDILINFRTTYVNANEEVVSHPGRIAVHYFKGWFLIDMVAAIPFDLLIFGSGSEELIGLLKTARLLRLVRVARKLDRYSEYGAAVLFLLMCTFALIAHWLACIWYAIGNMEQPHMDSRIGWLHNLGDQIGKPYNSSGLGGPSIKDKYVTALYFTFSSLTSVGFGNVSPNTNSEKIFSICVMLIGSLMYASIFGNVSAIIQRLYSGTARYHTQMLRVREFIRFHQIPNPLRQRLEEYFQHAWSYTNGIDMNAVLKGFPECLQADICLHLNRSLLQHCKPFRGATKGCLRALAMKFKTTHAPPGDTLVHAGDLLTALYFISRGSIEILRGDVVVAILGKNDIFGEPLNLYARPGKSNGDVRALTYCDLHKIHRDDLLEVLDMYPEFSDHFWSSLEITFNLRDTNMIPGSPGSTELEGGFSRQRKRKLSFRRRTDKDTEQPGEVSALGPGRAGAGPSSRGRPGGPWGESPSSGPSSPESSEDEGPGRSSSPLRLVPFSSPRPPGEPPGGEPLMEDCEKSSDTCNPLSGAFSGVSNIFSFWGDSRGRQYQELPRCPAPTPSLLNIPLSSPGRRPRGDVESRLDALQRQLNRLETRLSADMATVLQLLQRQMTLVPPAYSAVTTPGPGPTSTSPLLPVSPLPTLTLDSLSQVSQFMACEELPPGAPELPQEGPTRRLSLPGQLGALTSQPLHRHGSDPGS
As for `CN(CC(=O)Nc1ccccc1Cl)C(=O)COC(=O)C1CC1`, the “hERG current change (%, negative = inhibition) at 10uM” value is given as -2.87%.
Take `Cc1ccc(C(=O)n2nnc3ccccc32)cc1`: the “hERG current change (%, negative = inhibition) at 10uM” value was 7.37%.
For the compound `COc1ccc(C(CC(=O)N2CCCCC2)C(C)C)cc1` (stereo not shown), the “hERG current change (%, negative = inhibition) at 10uM” value is 15.8%.
Regarding `Cc1cc(NC(=O)CSc2nnc(-c3ccco3)n2Cc2ccccc2)no1`, the “hERG current change (%, negative = inhibition) at 10uM” value was -44.3%.
For `COc1ccc(C2C(C(=O)O)CCC(=O)N2c2ccc(C)cc2)cc1OC` (stereo not shown) the value was -10.6%.
For the compound `NC1=NC(=O)C(CC(=O)c2ccc(Cl)cc2)S1` (stereo not shown), the “hERG current change (%, negative = inhibition) at 10uM” value is listed as 1.23%.
For `COc1ccc(S(=O)(=O)N(Cc2ccccc2)c2ccccc2C(=O)O)cc1` the value was 31.8%.
Take `O=C(NNCC(O)COc1ccccc1)c1ccccc1` (stereo not shown): the “hERG current change (%, negative = inhibition) at 10uM” value is listed as 1.06%.
The same measure for `COc1ccccc1/C=N/NC(=O)c1ccc2c(c1)OCO2`: 7.71%; for `Cc1nccn1Cc1ccccc1`: 25.1%; for `CCc1c(C)nc(SCC(=O)N2CCCCC2)[nH]c1=O`: 3.18%.
For `O=C(O)/C=C/c1cccc(NC(=O)c2ccccc2)c1` the value was 9.14%.
As to `CCOc1ccc(C(=O)CN2CCN(S(=O)(=O)c3ccc(OC)cc3)CC2)cc1`, the “hERG current change (%, negative = inhibition) at 10uM” value is recorded as -61.7%.
Consider `O=C(O)c1csc(Cc2ccccc2)n1`, for which the “hERG current change (%, negative = inhibition) at 10uM” value was 15.1%.
For `CCCS(=O)(=O)N1CCC(C(=O)NCCN2CCC(Cc3ccccc3)CC2)CC1`, the “hERG current change (%, negative = inhibition) at 10uM” value was -57.6%.
The same measure for `NS(=O)(=O)c1ccc(CCNC(=O)CNS(=O)(=O)c2cccc(Br)c2)cc1`: 13.2%; for `O=C(CCN1C(=O)[C@@H]2Cc3ccccc3CN2C1=O)NCc1ccc(Cl)cc1`: -64.2%.
For `COc1ccc(/C=N/Nc2cc(C)nc3ccc(Br)cc23)cc1`, the “hERG current change (%, negative = inhibition) at 10uM” value is recorded as -35.1%.
The same measure for `Cc1c(Cl)ccc(S(=O)(=O)Nc2cccnc2)c1Cl`: 13.6%; for `COc1ccc(CN2C3CCCC2CC(NC(=O)Nc2cccc(C)c2)C3)cc1` (stereo not shown): -75.3%.
The same measure for `CCOC(=O)C1CCN(C(=O)COC(=O)c2ccccc2C(=O)c2ccc(Cl)cc2)CC1`: -50.4%.
The same measure for `CCOc1cc(CNc2ccc3c(c2)OCCO3)cc(Br)c1OCC(N)=O`: -17.6%.
Consider `CCN1CCN(C(=O)c2cc3nc(-c4ccccc4)cc(C(F)(F)F)n3n2)CC1`, for which the “hERG current change (%, negative = inhibition) at 10uM” value came out at -22%.
For `CC(C)=CCN1CCN(C/C(Cl)=C/c2ccccc2)CC1CCO` (stereo not shown) the value was -26.9%.
The same measure for `CC(C)(CN1CCCC1)NS(=O)(=O)c1ccc(Cl)cc1`: 29.6%.
For the compound `CCOC(=O)c1csc(N)c1-c1ccc([N+](=O)[O-])cc1`, the “hERG current change (%, negative = inhibition) at 10uM” value is on record as 6.52%.
The same measure for `C=CCn1c(SCC(=O)NC(=O)NC2CCCC2)nnc1C1CCCCC1`: 3.7%; for `Cc1ccc(S(=O)(=O)Cc2ccc(C(=O)N3CCc4ccccc4C3)o2)cc1`: -62.2%; for `CC(C)CNS(=O)(=O)c1ccc(CCC(=O)N2CCN(Cc3ccccc3)CC2)cc1`: -35.2%.
The same measure for `Cc1c(NC(=O)c2ccccc2NC(=O)COc2ccccc2)cccc1C(=O)O`: 14.2%.
On to `Cc1onc(-c2c(Cl)cccc2Cl)c1C(=O)O/N=C(\C#N)c1c(Cl)cccc1Cl`, for which the “hERG current change (%, negative = inhibition) at 10uM” value was 9.4%.
Regarding `CN(CC(O)COC(c1ccccc1)c1ccccc1)C1CCCCC1` (stereo not shown), the “hERG current change (%, negative = inhibition) at 10uM” value is recorded as -68.4%.
For `COc1ccc(C(=O)CC(=O)C(=O)Nc2ccc(C)c(C)c2)cc1` the value was -12.2%.
The same measure for `CCN1CCCC1CNC(=O)c1ccccc1Cl` (stereo not shown): -10.6%; for `CC[N+](CC)(CC#Cc1ccccc1)CC#Cc1ccccc1.[Br-]`: -69.8%.
For `Cc1c(C(=O)N2CCCC2)c(S(=O)(=O)Nc2cccc(Br)c2)c(C)n1C` the value was 6.99%; for `O=C(c1ccc(=O)oc1)N1CCN(C(c2ccccc2)c2ccccc2)CC1`, -32.2%; for `CC(C)N1CCN(Cc2cnc(-c3ccccc3)s2)CC1CCO` (stereo not shown), -9.9%.
Turning to `O=C(c1ccc(CS(=O)(=O)c2ccc(Br)cc2)o1)N1CCN(c2ccc(F)cc2)CC1`, the “hERG current change (%, negative = inhibition) at 10uM” value was found to be 6.91%.
For `Oc1ccc2ccccc2c1C=Nc1ccc(N2CCOCC2)cc1` the value was 3.04%.
For `CCCCNC(=O)[C@H](Cc1c[nH]c2ccccc12)NC(=O)c1ccccc1Cl` the value was -8.26%; for `Cc1cc2oc(=O)cc(CN3CCCCC3)c2cc1O`, -1.42%.
Regarding `CC(C)Cn1c(SCC(=O)N2CCCCC2)nc2ccccc2c1=O`, the “hERG current change (%, negative = inhibition) at 10uM” value amounted to -24.7%.
For `Cc1[nH]c(C)c(S(=O)(=O)Nc2ccc(OC(F)(F)F)cc2)c1C(=O)N1CCCCC1` the value was -7.79%.
For `Cc1ccc(S(=O)(=O)N2CCCCC2)cc1NC(=O)Cn1ccc(C(F)(F)F)n1`, the “hERG current change (%, negative = inhibition) at 10uM” value amounted to -8.63%.
The same measure for `Cc1ccc(C(OC(=O)c2ccco2)C(=O)NC(C)(C)C)cc1` (stereo not shown): 10.8%; for `CN(C)c1ccc(NC(=S)c2ccc3ccccc3n2)cc1`: 12.2%; for `COc1cccc2c1-c1c(C(=O)O)cccc1C2=O`: 15.7%.
The same measure for `O=c1[nH][nH]c(-c2ccccc2)c1C=Nc1ccc(Cl)cc1`: -23%.
The same measure for `COCCn1c(SCC(=O)Nc2cc(C(C)(C)C)nn2-c2ccccc2)nnc1-c1ccncc1`: -60%; for `C=CCN(CC=C)CCCOc1ccc(C)cc1OC.O=C(O)C(=O)O`: -45.1%; for `O=C(c1ccc(-c2ccccc2)cc1)N1CCN(c2ccccn2)CC1`: -36.4%.
Consider `NCc1cccc(-n2cccn2)c1.O=C(O)CC(=O)O`, for which the “hERG current change (%, negative = inhibition) at 10uM” value is -8.09%.
The same measure for `Cc1ccccc1-n1c(-c2ccoc2)nc2ccccc2c1=O`: 6.09%; for `Cc1nc(N2CCN(Cc3ccccc3)CC2)c(C#N)c2c1COC(C)(C)C2`: -5.21%; for `O=C(CCC1CCCCC1)NNC(=O)NC12CC3CC(CC(C3)C1)C2`: 13.2%.
Regarding `Cc1ccccc1-c1nc(CN2CCC(C(=O)N3CCC(C(N)=O)CC3)CC2)c(C)o1`, the “hERG current change (%, negative = inhibition) at 10uM” value was 2.7%.
The same measure for `CCc1nnc(NC(=O)CSc2nnc(-c3ccco3)n2CCOC)s1`: 9.29%.
The same measure for `Cc1ccc(CN2CC(C(=O)N(C)CC(=O)Nc3cccc(F)c3)CC2=O)cc1` (stereo not shown): -7.16%.
The same measure for `CC(C)(C)OC(=O)N1CC(O)CC1C(=O)OCC(=O)c1ccc(Cl)cc1` (stereo not shown): -16.4%; for `NS(=O)(=O)c1cccc(NC(=O)COC(=O)C2(c3cccc(F)c3)CCCC2)c1`: -6.66%; for `COc1ccc(CSCCc2n[nH]c(=S)n2-c2ccccc2)cc1C`: 0.99%.
As to `O=C(NC1CCCCC1)N1CCN(c2ccccc2)CC1`, the “hERG current change (%, negative = inhibition) at 10uM” value is given as -0.0694%.
Consider `CCOC(=O)N1CCC(NC(=O)C2CCCN(C(=O)c3cc4sccc4n3C)C2)CC1` (stereo not shown), for which the “hERG current change (%, negative = inhibition) at 10uM” value is recorded as -5.34%.
For `C=CCn1c(SCC(=O)NC2CC2)nnc1-c1cccc(OC)c1`, the “hERG current change (%, negative = inhibition) at 10uM” value was 2.24%.
For `CC(=O)Oc1ccc(/C=N/NC(=O)C2CCCN2S(=O)(=O)c2ccc(Cl)cc2)cc1` (stereo not shown) the value was -28.1%; for `CCSc1ccccc1C(=O)Nc1ccc([N+](=O)[O-])cc1OC`, -51.9%; for `CCOC(=O)N1CCC(N2Cc3cccc(C(=O)Nc4ccc(OCC)cc4)c3C2=O)CC1`, 9.07%.
For `CCC(CO)NCc1ccc(OCC(=O)Nc2cccc(C(F)(F)F)c2)c(OC)c1` (stereo not shown) the value was -43.6%.
For `O=C(Nc1ccc2c(c1)OCO2)c1cc(-c2ccncc2)nc2ccccc12` the value was -3.22%.
`COc1ccccc1C(CNC(=O)c1cccc(NS(=O)(=O)c2ccc(Br)cc2)c1)N(C)C` (stereo not shown): the “hERG current change (%, negative = inhibition) at 10uM” value is given as -51.7%.
The same measure for `c1ccc2sc(SCSc3nc4ccccc4s3)nc2c1`: 15.8%.
The same measure for `Cc1nn(Cc2ccc(Cl)cc2)c(C)c1NC(=O)c1cc(C(C)C)on1`: 5.88%; for `C=CCn1c(SCC(=O)Nc2nccs2)nnc1-c1cc2cccc(OC)c2o1`: -4.98%; for `COc1ccc(C(=O)C2CCCN(Cc3ccc(C)s3)C2)c(OC)c1` (stereo not shown): -53.7%.
The same measure for `CCOC(=O)C1CCCN(Cc2ccc(OC)cc2OC)C1` (stereo not shown): -52.7%.
For the compound `CCN1CCN(C/C(C)=C/c2ccccc2)CC1`, the “hERG current change (%, negative = inhibition) at 10uM” value is 4.72%.
The same measure for `CC(C)c1ccc(N(C(=O)c2csnn2)C(C(=O)NC(C)(C)C)c2ccncc2)cc1` (stereo not shown): -42.8%.
The same measure for `COCC1CCCCN1C(=O)c1cccc(OC2CCN(S(C)(=O)=O)CC2)c1` (stereo not shown): 14.7%; for `Cl.NCCC(=O)N1c2ccccc2Sc2ccc(Cl)cc21`: -10.8%.
The same measure for `Cc1ccc(CNC(=O)C2CC3Cn4c(nc5cc(Cl)c(Cl)cc54)C3N2C)o1` (stereo not shown): -58.5%; for `O=C(Nc1ccc(N2CCCC2)c(Cl)c1)c1ccc(Br)o1`: -7.29%.
For the compound `CCOC(=O)C1CCN(S(=O)(=O)c2ccc(Cl)nc2)CC1`, the “hERG current change (%, negative = inhibition) at 10uM” value amounted to -2.6%.
For `NC(=O)C1CCN(C(=O)C2CC(=O)N(c3ccc(F)cc3)C2)CC1` (stereo not shown) the value was 13.7%; for `CS(=O)(=O)N(CC(=O)Nc1ccc(S(=O)(=O)N2CCOCC2)cc1)c1cccc(F)c1`, -9.72%.
